# According to PubChem BioAssay (NCATS):
# Inconclusive results are not listed. Where a call stands in place of a potency, no number is given. Calls of active or inactive are those of the source. Calls follow the shape of the dose curve; as a rule, active = well fitted curve in the direction sought with a large enough effect; inconclusive = small, poorly fitted or top-dose-only effect, or another doubt; inactive = no such curve, though single readings can be large; an effect the other way counts as inactive or inconclusive.
# Tests used:
# [1] = qHTS of pediatric cancer cell lines to identify multiple opportunities for drug repurposing: Primary screen for DAOY cells (AID 1347090); also: nearly all actives have a fitted effect of over 55% in size
# How it was run: (§1)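 Eight- or eleven-point concentration series, 48 h treatment at 37 degrees C in growth media; readout CellTiter-Glo luminescence. Potency and efficacy were taken from the concentration-response curves.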
# [2] = qHTS of pediatric cancer cell lines to identify multiple opportunities for drug repurposing: Primary screen for SJ-GBM2 cells (AID 1347091)
# How it was run: as §1
# [3] = qHTS of pediatric cancer cell lines to identify multiple opportunities for drug repurposing: Primary screen for A673 cells (AID 1347092); also: nearly all actives have a fitted effect of over 45% in size
# How it was run: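 Cell viability of A673 measured by CellTiter-Glo ATP luminescence after 48 hours compound exposure. Dilution series spanned 0.78 nM to 46 µM (MIPE, 11-point) or 0.59 nM to 46 µM (NPC, 8-point); bortezomib 2.3 uM positive control.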
# [4] = qHTS of pediatric cancer cell lines to identify multiple opportunities for drug repurposing: Primary screen for SK-N-MC cells (AID 1347093)
# How it was run: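 Metabolically active cells were quantified by ATP-dependent luminescence (CellTiter-Glo, 15 min at room temperature) following 48 h treatment. Cells had been plated at 500-1,000 per well and settled for 5 h beforehand.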
# [5] = qHTS of pediatric cancer cell lines to identify multiple opportunities for drug repurposing: Primary screen for NB-EBc1 cells (AID 1347095)
# How it was run: (§2)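 500-1,000 cells/well; 5 h pre-incubation 37 °C/5% CO2; compound pinned; 48 h; CellTiter-Glo, 15 min RT; luminescence. MIPE 11-pt from 0.78 nM, NPC 8-pt from 0.59 nM final. Bortezomib 2.3 µM final as positive control.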
# [6] = qHTS of pediatric cancer cell lines to identify multiple opportunities for drug repurposing: Primary screen for Saos-2 cells (AID 1347097); also: nearly all actives have a fitted effect of over 40% in size
# How it was run: as §2
# [7] = qHTS of pediatric cancer cell lines to identify multiple opportunities for drug repurposing: Primary screen for LAN-5 cells (AID 1347100)
# How it was run: (§3)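 Cells (500-1,000/well) in growth media were settled 5 h at 37 degrees C, then given compounds for 48 h. Viability was read as CellTiter-Glo luminescence. Primary runs used MIPE at 11 points (0.78 nM-46 µM) and NPC at 8 points (0.59 nM-46 µM); follow-ups used 11 points.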
# [8] = qHTS of pediatric cancer cell lines to identify multiple opportunities for drug repurposing: Primary screen for BT-12 cells (AID 1347101); also: nearly all actives have a fitted effect of over 25% in size
# How it was run: (§4)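 Cells (500-1,000/well) rested 5 h, then received compounds for 48 h; metabolically active cells were measured by CellTiter-Glo luminescence. Final concentrations spanned up to 46 µM (MIPE, 11-point) or 0.59 nM-46 µM (NPC, 8-point) in primary screens, 11-point in follow-ups.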
# [9] = qHTS of pediatric cancer cell lines to identify multiple opportunities for drug repurposing: Primary screen for Rh18 cells (AID 1347102); also: nearly all actives have a fitted effect of over 65% in size
# How it was run: as §3
# [10] = qHTS of pediatric cancer cell lines to identify multiple opportunities for drug repurposing: Primary screen for OHS-50 cells (AID 1347103); also: nearly all actives have a fitted effect of over 40% in size
# How it was run: as §4
# [11] = qHTS of pediatric cancer cell lines to identify multiple opportunities for drug repurposing: Primary screen for RD cells (AID 1347104); also: nearly all actives have a fitted effect of over 55% in size
# How it was run: as §2
# [12] = qHTS of pediatric cancer cell lines to identify multiple opportunities for drug repurposing: Primary screen for MG 63 (6-TG R) cells (AID 1347105); also: nearly all actives have a fitted effect of over 50% in size
# How it was run: as §2
# [13] = qHTS of pediatric cancer cell lines to identify multiple opportunities for drug repurposing: Primary screen for TC32 cells (AID 1347089); also: nearly all actives have a fitted effect of over 60% in size
# How it was run: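 Luminescent ATP read-out (CellTiter-Glo) of metabolically active TC32 cells after 48 h exposure. Concentration-response curves came from 11-point (MIPE, 0.78 nM–46 µM) or 8-point (NPC, 0.59 nM–46 µM) primary titrations; follow-up used 11 points.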
# [14] = qHTS of pediatric cancer cell lines to identify multiple opportunities for drug repurposing: Primary screen for BT-37 cells (AID 1347094)
# How it was run: as §2
# [15] = qHTS of pediatric cancer cell lines to identify multiple opportunities for drug repurposing: Primary screen for U-2 OS cells (AID 1347096); also: nearly all actives have a fitted effect of over 50% in size
# How it was run: as §3
# [16] = qHTS of pediatric cancer cell lines to identify multiple opportunities for drug repurposing: Primary screen for SK-N-SH cells (AID 1347098); also: nearly all actives have a fitted effect of over 65% in size
# How it was run: as §4
# [17] = qHTS of pediatric cancer cell lines to identify multiple opportunities for drug repurposing: Primary screen for NB1643 cells (AID 1347099); also: nearly all actives have a fitted effect of over 50% in size
# How it was run: as §2
# Potency is read from the fitted curve at half-maximal effect.
SMILES,Potency [1],Potency [2],Potency [3],Potency [4],Potency [5],Potency [6],Potency [7],Potency [8],Potency [9],Potency [10],Potency [11],Potency [12],Potency [13],Potency [14],Potency [15],Potency [16],Potency [17]
CCCCC1C(=O)N(c2ccccc2)N(c2ccc(O)cc2)C1=O (centres undefined),5.31 µM (active),10.6 µM (active),10.6 µM (active),2.66 µM (active),2.99 µM (active),16.8 µM (active),5.96 µM (active),5.5 µM (active),8.41 µM (active),11 µM (active),6.68 µM (active),21.1 µM (active),,,,,
c1ccc2sc(SSc3nc4ccccc4s3)nc2c1,inactive,inactive,,inactive,inactive,inactive,inactive,inactive,inactive,inactive,inactive,inactive,inactive,inactive,inactive,inactive,
C#CC1(O)CC[C@H]2[C@@H]3CCC4=CCCC[C@@H]4[C@H]3CC[C@@]21C (some centres undefined),,inactive,,,inactive,,inactive,,inactive,,inactive,21.1 µM (active),inactive,inactive,,24.4 µM (active),
O=C(O)c1cc(O)c(O)c(O)c1,inactive,inactive,,inactive,inactive,,inactive,inactive,inactive,inactive,inactive,inactive,inactive,inactive,inactive,inactive,inactive
O=C1CN(/N=C/c2ccc([N+](=O)[O-])o2)C(=O)N1,inactive,inactive,,inactive,inactive,inactive,inactive,,inactive,inactive,inactive,,,inactive,inactive,inactive,
O=C(O)c1ccccc1Nc1cccc(C(F)(F)F)c1,inactive,inactive,inactive,,inactive,inactive,inactive,inactive,inactive,inactive,inactive,inactive,inactive,inactive,inactive,inactive,inactive
[O-][n+]1ccccc1SSc1cccc[n+]1[O-],0.0731 µM (active),,0.0731 µM (active),0.058 µM (active),,0.092 µM (active),,0.12 µM (active),0.517 µM (active),0.338 µM (active),0.0731 µM (active),0.184 µM (active),0.325 µM (active),3.01 µM (active),0.231 µM (active),0.067 µM (active),0.092 µM (active)
Nc1ccc(O)c([N+](=O)[O-])c1,inactive,inactive,inactive,,inactive,,,,inactive,inactive,inactive,inactive,,inactive,inactive,,inactive
N=C1N=C(N)c2cc3ccccc3cc21,24.3 µM (active),24.3 µM (active),19.3 µM (active),6.86 µM (active),,24.3 µM (active),24.3 µM (active),25.2 µM (active),48.6 µM (active),17.8 µM (active),34.4 µM (active),24.3 µM (active),inactive,15.9 µM (active),,25 µM (active),
CCCC(=O)OC[C@@H](OC(=O)CCC)[C@@H](OC(=O)CCC)[C@H](Cn1c2nc(=O)[nH]c(=O)c-2nc2cc(C)c(C)cc21)OC(=O)CCC,inactive,inactive,,,,,,27.6 µM (active),,,,inactive,inactive,,inactive,inactive,inactive
CCCCCCCC/C=C/C(=O)O,inactive,inactive,,42.2 µM (active),inactive,inactive,inactive,inactive,inactive,inactive,inactive,inactive,inactive,inactive,inactive,,
CCOc1ccc2nc(S(N)(=O)=O)sc2c1,inactive,inactive,,,inactive,,inactive,inactive,inactive,inactive,inactive,inactive,inactive,,inactive,inactive,
COc1ccc(-c2cc(=S)ss2)cc1,inactive,inactive,inactive,inactive,,inactive,inactive,,inactive,,inactive,inactive,inactive,inactive,inactive,inactive,inactive
O=Cc1ccc(O)c(O)c1O,inactive,inactive,,,inactive,,,inactive,,inactive,,inactive,inactive,inactive,,,
Cc1c(Nc2ncccc2C(=O)O)cccc1C(F)(F)F,inactive,inactive,inactive,21.1 µM (active),,inactive,inactive,inactive,inactive,inactive,inactive,,inactive,inactive,inactive,inactive,inactive
CN(C)c1ccc(N=NS(=O)(=O)O)cc1,,inactive,,,inactive,,,,inactive,inactive,inactive,inactive,inactive,inactive,inactive,inactive,
c1ccc(CCNc2nc(-c3ccccc3)cs2)cc1,,,,inactive,,,inactive,,inactive,,,inactive,inactive,inactive,inactive,,

SMILES,Potency [1],Potency [2],Potency [3],Potency [4],Potency [5],Potency [6],Potency [7],Potency [8],Potency [9],Potency [10],Potency [11],Potency [12],Potency [13],Potency [14],Potency [15],Potency [16],Potency [17]
Cc1nc2ccccc2n1Cc1ccc(Cl)cc1,5.31 µM (active),inactive,,18.8 µM (active),,,,,inactive,3.47 µM (active),inactive,inactive,,,inactive,,
Nc1nc2ccc([N+](=O)[O-])cc2s1,inactive,inactive,inactive,,inactive,inactive,inactive,,,25.2 µM (active),inactive,inactive,inactive,,,,
S=c1[nH]c2ccccc2s1,inactive,inactive,19.3 µM (active),,inactive,inactive,inactive,inactive,inactive,inactive,,inactive,,inactive,inactive,inactive,
Oc1c(Br)cc(Br)c2cccnc12,16.8 µM (active),11.9 µM (active),3.35 µM (active),10.6 µM (active),10.6 µM (active),11.9 µM (active),,27.6 µM (active),,15.5 µM (active),23.7 µM (active),21.1 µM (active),inactive,,inactive,,
Nc1cc(-c2ccncc2)c[nH]c1=O,inactive,inactive,inactive,inactive,,inactive,,inactive,inactive,inactive,inactive,inactive,inactive,inactive,inactive,inactive,
COC(=O)C1=C(C)NC(C)=C(C(=O)OCC(C)=O)C1c1ccccc1[N+](=O)[O-] (centres undefined),,,,13.3 µM (active),,,inactive,,inactive,,,,inactive,,inactive,,
Cc1cc(O)c2ccccc2c1O,,,10.6 µM (active),21.1 µM (active),,,,,,,,26.6 µM (active),inactive,,,34.4 µM (active),18.8 µM (active)
O=c1cc(-c2ccccc2)oc2ccccc12,inactive,inactive,,inactive,inactive,,inactive,,inactive,,inactive,inactive,,,,,
CC(C(=O)O)c1ccc(C(=O)c2ccccc2)s1 (centres undefined),inactive,,inactive,inactive,inactive,inactive,inactive,inactive,inactive,inactive,inactive,,inactive,inactive,inactive,inactive,inactive
CN(C)c1ccc(C(=C2C=CC(=[N+](C)C)C=C2)c2ccccc2)cc1,0.106 µM (active),,0.0422 µM (active),0.0531 µM (active),,0.0531 µM (active),,0.174 µM (active),0.075 µM (active),0.0347 µM (active),0.0596 µM (active),0.106 µM (active),0.105 µM (active),0.0978 µM (active),1.33 µM (active),1.09 µM (active),0.133 µM (active)
NC(=O)C(c1ccccc1)(c1ccccc1)[C@@H]1CCN(CCc2ccc3c(c2)CCO3)C1,,inactive,inactive,inactive,,,inactive,inactive,,,inactive,inactive,inactive,inactive,inactive,inactive,
Cc1c(C(=O)O)c(O)cc2c1C(=O)c1c(O)c([C@@H]3O[C@H](CO)[C@@H](O)[C@H](O)[C@H]3O)c(O)c(O)c1C2=O,inactive,,inactive,,,,,,,,inactive,,inactive,,inactive,inactive,
COc1cc2c3cc1Oc1cc(ccc1O)C[C@@H]1c4c(cc(OC)c(O)c4Oc4ccc(cc4)C[C@@H]3N(C)CC2)CC[N+]1(C)C,inactive,inactive,inactive,,inactive,inactive,inactive,inactive,inactive,inactive,inactive,inactive,inactive,inactive,inactive,inactive,
Nc1ccc([N+](=O)[O-])cc1O,0.001 µM (active),,0.001 µM (active),0.001 µM (active),15.4 µM (active),,,,inactive,,,,,,inactive,inactive,
O=c1[nH]c2ccccc2n1CCCN1CCN(C(c2ccccc2)c2ccccc2)CC1,inactive,,,,inactive,,,,,15.5 µM (active),,inactive,inactive,,inactive,24.4 µM (active),
C#C[C@]1(O)CC[C@H]2[C@@H]3CCc4cc(O)ccc4[C@H]3CC[C@@]21C,13.3 µM (active),,26.6 µM (active),4.73 µM (active),,8.41 µM (active),,,,24.6 µM (active),,inactive,,,inactive,,
